The text below walks through data of PubChem BioAssay.

The subject of experiment [1] is TRPC4 beta (transient receptor potential cation channel C4), mouse. Kind of experiment: activators of mouse TRPC4 channel, confirmation, cell-based, Fluo4 calcium, HEK293 TRPC4beta/mu-opioid, duplicates, 10 µM (AID 2426;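 active means fluorescence ratio normalized to control raised more than 50% in primary screen plus both repeat runs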;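 on activation: percent rise of integrated ratio over buffer wells lacking compound which define 0%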). Conditions: Fluo4 calcium fluorescence, at 10 µM; active compounds read high.
Experiment [2] concerns transient receptor potential cation channel C4 beta (TRPC4), mouse. The experiment in a line: activators of mouse TRPC4 channel, confirmation, cell-based, second round, Fluo4, HEK293 TRPC4beta/mu-opioid, 1 µM (AID 2461;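 active means primary screen active and over 50% activation in each of two duplicate runs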;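 on activation: 0% = wells without test compound as baseline of integrated fluorescence ratio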). Conditions: Fluo4 calcium fluorescence, at 1 µM; active compounds read high.
Experiment [3] has as its system TRPC4 (transient receptor potential cation channel C4 beta), mouse. Kind of experiment: positive allosteric modulators of mouse TRPC4, confirmation, cell-based, second round, Fluo-4, HEK293 TRPC4beta/mu-opioid, 1 µM (AID 2554;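 active means primary screen hit whose fluorescence ratio, in both repeats, exceeds the weak agonist control mean by 3 SD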). To be noted: DAMGO EC20, Fluo-4 calcium flux, at 1 µM; active compounds read high.
In experiment [4] the test system is TRPC4 beta (transient receptor potential cation channel C4), mouse. Kind of experiment: positive allosteric modulators of mouse TRPC4, confirmation, cell-based, Fluo-4, HEK293 TRPC4beta/mu-opioid (AID 2555;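 active means primary screen hit whose calcium fluorescence ratio, in both repeats, exceeds the weak agonist control mean by 3 SD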). To be noted: DAMGO EC20, Fluo-4 calcium flux, at 10 µM; active compounds read high. Background: Calcium flux is commonly read through the fluorescence of an indicator in the cells.

Experiment [5] addresses Short transient receptor potential channel 4 (Mus musculus) (UniProt Q9QUQ5). Kind of experiment: inhibitors of mouse TRPC4 channel, confirmation, cell-based, Fluo4, HEK293 TRPC4beta/mu-opioid (AID 2636;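 active means calcium signal cut by more than 3 SD below the full-agonist control yet still positive, in both repeats and the earlier primary screen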). To be noted: DAMGO, Fluo4 calcium flux, at 10 µM; active compounds read high.
For experiment [6] the target is unchanged. The experiment in a line: inhibitors of mouse TRPC4 channel, confirmation, cell-based, second round, Fluo4, HEK293 TRPC4beta/mu-opioid, 1 µM (AID 2637;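 active means calcium signal ratio cut to more than 3 SD under the fully stimulated control mean yet still positive, in both repeats and the primary screen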). Conditions: Fluo4 calcium flux, DAMGO, at 1 µM; active compounds read high.
Experiment [7] has the same target. Kind of experiment: TRPC4 positive allosteric modulators, dose response, cell-based, HEK293 TRPC4/mu-opioid, Fluo-4 calcium, EC20 DAMGO (AID 434941).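 Further: calcium entry triggered by an EC20 dose of DAMGO at the co-expressed mu-opioid receptor.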
For experiment [8] the target is unchanged. Kind of experiment: mouse TRPC4 channel inhibitors, dose response, cell-based, HEK293 TRPC4/mu-opioid, Fluo-4 calcium (AID 434942;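 active means primary screen inhibitor hit that blocks the TRPC4 channel at some tested dose, yielding a dose curve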).
In experiment [9] the target is Short transient receptor potential channel 6 (Mus musculus) (UniProt Q61143). Kind of experiment: inhibition of mouse TRPC6 channel, confirmation, selectivity assay for TRPC4 inhibitor project, cell-based, HEK293, membrane potential dye, duplicate (AID 434948;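 active means active in primary screen and both duplicates, each dropping signal beyond three positive-control SD with fluorescence still positive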). To be noted: HEK293 TRPC6, membrane potential dye fluorescence, at 10 µM, stimulated with maximal-effect acetylcholine; active compounds read high.
Sequence of Short transient receptor potential channel 6 (Mus musculus) (Q61143 whole entry, looked up): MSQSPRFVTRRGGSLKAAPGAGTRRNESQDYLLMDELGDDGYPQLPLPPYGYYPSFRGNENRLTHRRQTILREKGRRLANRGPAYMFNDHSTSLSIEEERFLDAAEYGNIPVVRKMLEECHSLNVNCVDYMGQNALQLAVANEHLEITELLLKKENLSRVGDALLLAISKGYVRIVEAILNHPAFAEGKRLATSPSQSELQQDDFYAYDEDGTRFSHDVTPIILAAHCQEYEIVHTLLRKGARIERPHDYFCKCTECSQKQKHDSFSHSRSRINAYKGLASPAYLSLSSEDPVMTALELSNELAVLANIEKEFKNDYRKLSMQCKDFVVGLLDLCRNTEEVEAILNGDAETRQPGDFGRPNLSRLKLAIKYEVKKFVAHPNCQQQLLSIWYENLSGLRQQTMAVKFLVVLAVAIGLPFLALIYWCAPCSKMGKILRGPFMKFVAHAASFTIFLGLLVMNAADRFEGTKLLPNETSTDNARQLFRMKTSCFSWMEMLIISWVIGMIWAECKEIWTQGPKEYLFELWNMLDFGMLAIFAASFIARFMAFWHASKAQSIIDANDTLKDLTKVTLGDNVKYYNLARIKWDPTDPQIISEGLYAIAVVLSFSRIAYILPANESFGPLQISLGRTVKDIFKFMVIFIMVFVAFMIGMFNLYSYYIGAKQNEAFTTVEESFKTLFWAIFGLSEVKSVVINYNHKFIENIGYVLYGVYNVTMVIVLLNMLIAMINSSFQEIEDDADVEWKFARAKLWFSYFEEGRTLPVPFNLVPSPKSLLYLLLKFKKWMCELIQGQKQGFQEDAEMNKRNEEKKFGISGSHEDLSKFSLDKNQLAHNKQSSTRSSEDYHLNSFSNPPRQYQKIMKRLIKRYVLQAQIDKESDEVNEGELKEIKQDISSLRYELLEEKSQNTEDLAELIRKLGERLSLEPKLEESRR

Experiment [10] shares this target. The experiment in a line: activation of mouse TRPC6 channel, confirmation, selectivity assay for TRPC4 activator project, cell-based, HEK293, membrane potential dye, duplicate (AID 434950;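 active means membrane potential signal rise above negative control mean plus 3 SD in both duplicates, also active in the earlier TRPC4 screen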;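 on activation: 0% = buffer only wells and 100% = acetylcholine maximal-effect wells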). Conditions: HEK293 TRPC6, membrane potential fluorescence, at 10 µM; active compounds read high.
Experiment [11] has the same target. Kind of experiment: TRPC6 potentiation by TRPC4 potentiator hits, confirmation, selectivity assay for TRPC4 potentiator project, HEK293 cells, membrane potential dye, duplicate (AID 434952;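 active means compound raising the membrane signal above positive-control mean plus 3 SD in both repeats, and a primary screen hit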). Conditions: HEK293 TRPC6, membrane potential dye fluorescence, at 10 µM, maximal acetylcholine added after compound; active compounds read high.
Experiment [12] has as its target Short transient receptor potential channel 4 (Mus musculus) (UniProt Q9QUQ5). Kind of experiment: calcium flux activators in TRPC4/5HT1a cells, counter-screen for TRPC4 activator project, cell-based, second counter screen, HEK293 TRPC4/5HT1a, Fluo-4 (AID 434977;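 active means calcium signal rise above buffer-control mean plus 5 SD in both duplicates, and also a hit in the primary screen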;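 on activation: plate controls were assay buffer for no effect and maximal serotonin response for full effect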). To be noted: Fluo-4 calcium flux, at 10 µM; active compounds read high.
Experiment [13] is described as follows: calcium flux inhibitors in TRPC4/5HT1a cells, confirmation, counter-screen for TRPC4 inhibitor project, cell-based, second counter screen, HEK293 TRPC4/5HT1a, Fluo-4 (AID 434978;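 active means primary screen active whose calcium signal fell more than 3 SD beyond the full-serotonin control mean in both duplicate plates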;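 further: serotonin given first at submaximal then at maximal dose after compound preincubation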). Conditions: Fluo-4 calcium flux, at 10 µM, serotonin added to trigger calcium flux; active compounds read high.
Experiment [14] deals with TRPC4 (mouse), co-expressed with 5HT1a in HEK293. Kind of experiment: calcium flux potentiators in TRPC4/5HT1a cells, confirmation, counter-screen for TRPC4 potentiator project, cell-based, second counter screen, HEK293 TRPC4/5HT1a, Fluo-4 (AID 434979;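 active means signal rise over 3 SD above mean of control wells given weak agonist, in both repeats and first screen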). Conditions: Fluo-4 calcium flux, at 10 µM, serotonin added at its EC20 dose; active compounds read high.
Experiment [15] can be described thus: calcium flux activation in mu-opioid HEK293 cells, confirmation, counter-screen for TRPC4 activator project, cell-based, HEK293 mu-opioid receptor line (AID 449723;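 active means hit in primary screen, with calcium signal over 5 SD above buffer well mean in both duplicates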;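 further: counter screen cells carry the mu-opioid receptor alone and lack TRPC4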). To be noted: Fluo-4 calcium fluorescence, at 10 µM; active compounds read high.
Experiment [16] is described as follows: calcium flux enhancement in mu-opioid HEK293 cells, confirmation, counter-screen for TRPC4 allosteric potentiator project, cell-based, HEK293 mu-opioid receptor line (AID 449724;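 active means calcium signal rise more than 3 SD above the low-dose agonist control mean, in both duplicate plates and the primary screen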;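 further: HEK293 cells carrying mu-opioid receptor only with no TRPC4 channel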). To be noted: Fluo-4 calcium flux, at 10 µM, compound added before EC20 DAMGO stimulus; active compounds read high.

For part of these data: Entries with a potency or affinity are not part of this list. Active and inactive are the calls of the source.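 How the source made its calls, unless noted: active means earlier screen potentiator hit that boosts the TRPC4 ion channel at some dose, with a dose response; inactive means no potentiation, no dose response, or not a prior hit.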

Sequence of Short transient receptor potential channel 4 (Mus musculus) (Q9QUQ5 whole entry, looked up): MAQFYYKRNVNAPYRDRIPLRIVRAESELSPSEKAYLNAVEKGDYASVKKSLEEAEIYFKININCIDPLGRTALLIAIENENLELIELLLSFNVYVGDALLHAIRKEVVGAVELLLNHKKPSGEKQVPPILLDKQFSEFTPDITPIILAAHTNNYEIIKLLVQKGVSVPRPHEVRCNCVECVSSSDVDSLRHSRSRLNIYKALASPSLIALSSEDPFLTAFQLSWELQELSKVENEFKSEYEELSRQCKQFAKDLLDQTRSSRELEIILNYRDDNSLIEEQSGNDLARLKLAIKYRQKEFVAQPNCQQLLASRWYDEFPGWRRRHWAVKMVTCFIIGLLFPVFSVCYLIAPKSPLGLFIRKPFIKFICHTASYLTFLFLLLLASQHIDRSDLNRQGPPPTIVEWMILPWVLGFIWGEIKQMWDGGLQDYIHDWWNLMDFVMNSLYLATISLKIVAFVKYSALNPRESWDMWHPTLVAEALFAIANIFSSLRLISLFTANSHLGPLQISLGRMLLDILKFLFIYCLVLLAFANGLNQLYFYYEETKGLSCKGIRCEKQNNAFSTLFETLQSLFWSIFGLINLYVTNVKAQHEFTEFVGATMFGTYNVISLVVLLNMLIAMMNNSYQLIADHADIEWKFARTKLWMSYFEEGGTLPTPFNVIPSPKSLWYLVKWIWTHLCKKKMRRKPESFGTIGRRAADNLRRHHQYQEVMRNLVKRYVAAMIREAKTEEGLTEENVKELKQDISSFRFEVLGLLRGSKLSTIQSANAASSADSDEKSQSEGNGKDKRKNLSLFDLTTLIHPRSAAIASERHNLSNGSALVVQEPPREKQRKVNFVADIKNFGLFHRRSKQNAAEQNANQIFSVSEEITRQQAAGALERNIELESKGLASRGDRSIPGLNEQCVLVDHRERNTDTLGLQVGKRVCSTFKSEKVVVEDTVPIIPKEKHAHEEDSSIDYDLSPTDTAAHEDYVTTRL

With `Cc1cccc(OCCOCCN2CCNCC2)c1C`, the activation in experiment [1] was 167% (active); in experiment [2], 69% (active); in experiment [10] it was 35% (active); in [12], 65.6% (active). Also, the outcome in [3], in experiment [4], in [5], in [6], in experiment [7] and in experiment [8] was inactive. For the same compound, the compound was classed as inactive in experiment [9], in experiment [11], in [13], in experiment [14], in experiment [15] and in [16].
On to `O=C(NCCNC1CCC(c2ccccc2)CC1)c1cccs1` (stereo not given), for which the activation was 169% (active) in [1], 95% (active) in [2], 66% (active) in [10] and 103% (active) in experiment [12]. Moreover, the result in experiment [3], in experiment [4], in [5], in experiment [6], in experiment [7] and in [8] was inactive. The call in experiment [9], in experiment [11], in experiment [13], in experiment [14], in [15] and in experiment [16] was inactive.
As to `CCN1CCN(c2ccc(S(=O)(=O)N3CCOCC3)cc2NC(=O)/C=C/c2ccc(OC)cc2OC)CC1`, the activation is 112% (active) in experiment [1] and 6.55% (active) in experiment [12]. The result in experiment [2], in [3], in experiment [4], in [5], in experiment [6] and in experiment [7] was inactive. Moreover, the result in experiment [8], in [9], in [10], in experiment [11], in experiment [13] and in [14] was inactive. For the same compound, the result in experiment [15] and in [16] was inactive.
Regarding `O=C(Nc1ccc(Cl)cc1)N1CCC(c2nc(-c3cccs3)no2)CC1`, the activation in experiment [1] is 158% (active); in [12], 46.6% (active). Besides, the result in experiment [2], in experiment [3], in experiment [4], in [5], in experiment [6] and in experiment [7] was inactive. The outcome in experiment [8], in experiment [9], in [10], in [11], in experiment [13] and in experiment [14] was inactive. Further, the result in experiment [15] and in experiment [16] was inactive.
In the case of `COc1ccc(C(CNC(=O)/C=C/c2c(Cl)nc3ccccn23)N(C)C)cc1` (stereo not given), the activation in experiment [1] is 268% (active); in experiment [2] it was 153% (active); in experiment [10], 41% (active); in experiment [12], 7.37% (active). For the same compound, the result in experiment [3], in experiment [4], in [5], in [6], in experiment [7] and in experiment [8] was inactive. The outcome in experiment [9], in experiment [11], in [13], in experiment [14], in [15] and in [16] was inactive.
Take `O=C(NCc1ccccc1)C1=C[C@@H](C2CCCCC2)C[C@@H](OCc2ccc(CO)cc2)O1`: the activation in experiment [1] was 183% (active); in [10], 30.5% (active); in [12], 112% (active). Moreover, the outcome in experiment [2], in experiment [3], in [4], in experiment [5], in [6] and in experiment [7] was inactive. Also, the outcome in [8], in experiment [9], in experiment [11], in experiment [13], in [14] and in experiment [15] was inactive. Besides, the result in [16] was inactive.
Turning to `Cc1csc2c(N3CCN(C(=O)Nc4ccccc4)CC3)ncnc12`, the figures for the activation in [1] and in [12] were 99% (active) and 48.3% (active), respectively. The outcome in experiment [2], in experiment [3], in [4], in [5], in experiment [6] and in [7] was inactive. Also, the result in experiment [8], in [9], in experiment [10], in experiment [11], in experiment [13] and in experiment [14] was inactive. The result in experiment [15] and in experiment [16] was inactive.
With `COc1ccc(CN2CCC(N(CCc3ccccc3)Cc3ccccc3)CC2)c(OC)c1`, the activation in experiment [1] was 95% (active); in experiment [10], 44% (active). For the same compound, the result in experiment [2], in experiment [3], in experiment [4], in [5], in [6] and in [7] was inactive. Further, the outcome in [8], in [9], in [11], in experiment [12], in experiment [13] and in [14] was inactive. For the same compound, the result in experiment [15] and in experiment [16] was inactive.
On to `O=C(Cc1cccc(F)c1F)NC1CCCN(Cc2ccc(Cl)cc2)C1` (stereo not given), for which the result in experiment [1], in [2], in experiment [3], in [4], in experiment [5] and in experiment [6] was inactive. Further, the result in [7], in [8], in experiment [9], in experiment [11], in [12] and in experiment [13] was inactive. Also, the outcome in experiment [14], in experiment [15] and in [16] was inactive. Also, the activation in experiment [10] is 37.5% (active).
Take `CN(CCc1ccccn1)C(=O)CC1C(=O)NCCN1Cc1ccc(-c2ccccc2)cc1` (stereo not given): the activation in experiment [1] is 130% (active); in experiment [10], 42.5% (active); in experiment [12] it was 31.3% (active). Also, the result in experiment [2], in [3], in experiment [4], in [5], in [6] and in [7] was inactive. Besides, the result in experiment [8], in experiment [9], in experiment [11], in [13], in [14] and in experiment [15] was inactive. Moreover, in [16], the outcome was inactive.
Consider `COc1ccc(N2CCN(Cc3nc4ccccc4n3C)CC2)cc1`, for which, in [1], the activation was 154% (active). The result in experiment [2], in experiment [3], in [4], in experiment [5], in experiment [6] and in experiment [7] was inactive. Moreover, the outcome in experiment [8], in [9], in [10], in experiment [11], in experiment [12] and in experiment [13] was inactive. The result in [14], in experiment [15] and in experiment [16] was inactive.
Take `CN(C)CCNC(=O)c1scc2c1CCCC2`: the result in experiment [1], in experiment [2], in experiment [3], in experiment [4], in experiment [5] and in experiment [6] was inactive. For the same compound, the outcome in experiment [7], in [8], in experiment [9], in experiment [11], in [13] and in experiment [14] was inactive. In addition, the outcome in [15] and in experiment [16] was inactive. The figures for the activation in experiment [10] and in [12] were 41.5% (active) and 19.6% (active), respectively.
Turning to `CN(C)CCCN(C(=O)c1ccc(Cl)s1)c1nc2cc3c(cc2s1)OCO3`, the activation in [1] was 63% (active). In addition, the result in [2], in experiment [3], in experiment [4], in experiment [5], in experiment [6] and in experiment [7] was inactive. For the same compound, the outcome in experiment [8], in [9], in [10], in experiment [11], in [12] and in experiment [13] was inactive. Moreover, the outcome in experiment [14], in experiment [15] and in experiment [16] was inactive.
Take `CCCCN(CC)CCCNC(=O)Cn1nc(Cc2cccnc2)c2ccccc2c1=O`: the figures for the activation in experiment [1] and in [12] were 86% (active) and 28.3% (active), respectively. Also, the result in experiment [2], in experiment [3], in experiment [4], in experiment [5], in experiment [6] and in [7] was inactive. Further, the result in experiment [8], in experiment [9], in experiment [10], in [11], in [13] and in [14] was inactive. Moreover, the outcome in experiment [15] and in [16] was inactive.
In the case of `COc1ccc(-n2nc(C(=O)NCC(=O)NCCCN3CC(C)CC(C)C3)c3ccccc3c2=O)cc1Cl` (stereo not given), the outcome in [1], in experiment [2], in experiment [3], in experiment [4], in experiment [5] and in experiment [6] was inactive. Also, the outcome in experiment [7], in experiment [8], in experiment [9], in experiment [10], in experiment [11] and in [13] was inactive. Further, the outcome in experiment [14], in experiment [15] and in experiment [16] was inactive. In [12], the activation was 12.2% (active).
